Read-out in test [1]: Human Leukocyte Antigen - DR isotype (HLADR), HLA-DRA (gene 3122)
The test is described as follows: BSK_3C_HLADR: BioMAP Diversity Plus: 3C Assay for Human Leukocyte Antigen - DR isotype (HLADR) Biomarker Activity (AID 2283019).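 As to outcome: ELISA of cell-surface HLA-DR on HUVEC 24 h after dosing.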 Particulars: primary human endothelial cells (HUVEC); actives raise or lower the signal. Put shortly:
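Primary human umbilical vein endothelial cells (3C system) were dosed with compound and cell-surface HLA-DR was quantified by ELISA at 24 h. Activity was fitted bidirectionally against DMSO as negative control and baseline.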

Read-out in test [2]: Vascular endothelial growth factor receptor 2 (Homo sapiens) (UniProt P35968)
The test is described as follows: BSK_4H_VEGFRII: BioMAP Diversity Plus: 4H Assay for Vascular endothelial growth factor receptor 2 (VEGFR2) Biomarker Activity (AID 2283031). As to conditions: primary human endothelial cells (HUVEC); actives raise or lower the signal. Put shortly: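 Primary human umbilical vein endothelial cells in the BioMAP 4H system were dosed with test chemical, and 24 h later VEGFRII was measured by ELISA. Activity was fitted bidirectionally against DMSO as negative control and baseline.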

Read-out in test [3]: Interleukin-8 (IL8), CXCL8 (gene 3576)
The test is described as follows: BSK_CASM3C_IL8: BioMAP Diversity Plus: CASM3C Assay for Interleukin-8 (IL8) Biomarker Activity (AID 2283042).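 Also: IL-8 protein level quantified by ELISA.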 As to conditions: primary human coronary artery smooth muscle cells; actives raise or lower the signal.

Read-out in test [4]: Monokine induced gamma interferon (MIG), CXCL9 (gene 4283)
The test is described as follows: BSK_CASM3C_MIG: BioMAP Diversity Plus: CASM3C Assay for Monokine induced gamma interferon (MIG) Biomarker Activity (AID 2283048).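 Also: MIG protein level measured by ELISA.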 Particulars: primary human coronary artery smooth muscle cells; actives raise or lower the signal.

Read-out in test [5]: Urokinase-type plasminogen activator receptor (uPAR), PLAUR (gene 5329)
Put plainly: BSK_CASM3C_uPAR: BioMAP Diversity Plus: CASM3C Assay for Urokinase-type plasminogen activator receptor (uPAR) Biomarker Activity (AID 2283054).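 Also: cell-surface uPAR protein level quantified by ELISA.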 Particulars: primary human coronary artery smooth muscle cells; actives raise or lower the signal.

Read-out in test [6]: Tissue Factor, F3 (gene 2152)
Put plainly: BSK_LPS_TissueFactor: BioMAP Diversity Plus: LPS Assay for Tissue Factor Biomarker Activity (AID 2283084). Particulars: primary human HUVEC with PBMC; actives raise or lower the signal. Put shortly: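 Human umbilical vein endothelial cells co-cultured with peripheral blood mononuclear cells were dosed and stimulated with LPS. Cell-surface CD142 was quantified by ELISA at 24 h. Activity was fitted bidirectionally against DMSO baseline.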

Read-out in test [7]: Vascular cell adhesion molecule 1 (VCAM1), VCAM1 (gene 7412)
Put plainly: BSK_LPS_VCAM1: BioMAP Diversity Plus: LPS Assay for Vascular cell adhesion molecule 1 (VCAM1) Biomarker Activity (AID 2283086). Particulars: primary human HUVEC with PBMC; actives raise or lower the signal. Put shortly:
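VCAM-1 quantified by ELISA in an LPS-activated co-culture of human endothelial cells and peripheral blood mononuclear cells, read 24 h post-treatment. Fitted in both directions versus DMSO; parallel SRB staining flags overt cytotoxicity.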

Read-out in a further test: CD40, CD40 (gene 958)
The test is described as follows: BSK_SAg_CD40: BioMAP Diversity Plus: SAg Assay for CD40 Biomarker Activity (AID 2283088). Particulars: primary human HUVEC with PBMC; actives raise or lower the signal. Put shortly: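 Human umbilical vein endothelial cells co-cultured with PBMC; CD40 levels measured by ELISA with fluorescence read-out 24 h after chemical dosing. Gain or loss of signal fitted bidirectionally against DMSO baseline.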

Read-out in test [8]: Interleukin-8 (IL8), CXCL8 (gene 3576)
Put plainly: BSK_SAg_IL8: BioMAP Diversity Plus: SAg Assay for Interleukin-8 (IL8) Biomarker Activity (AID 2283094). Particulars: primary human HUVEC with PBMC; actives raise or lower the signal. The procedure, abridged:
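ELISA readout of IL-8 from a superantigen-activated endothelial/PBMC primary human co-culture, taken 24 h post-dosing and fitted in both directions against DMSO; parallel SRB total-protein staining flags overt cytotoxicity.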

A short description of test [9]: BSK_SAg_SRB: Viability Assessment in the BioMAP Diversity Plus: SAg Assay (AID 2283096).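 Also: cells read one day after compound addition; hits may be either gain or loss of signal compared with DMSO.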 Particulars: primary human HUVEC with PBMC. The procedure, abridged: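 This overt-cytotoxicity endpoint quantifies protein in human endothelial/PBMC co-cultures at 24 h using SRB absorbance (560 nm) after trichloroacetic acid fixation. Values reflect signal change from the DMSO negative control, fitted bidirectionally.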

Test [10] is described as follows: BSK_BT_PBMCCytotoxicity: PBMC Cytotoxicity Assessment in the BioMAP Diversity Plus: BT Assay (AID 2284225).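 Also: PBMC viability measured by Alamar Blue dye reduction fluorescence.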 Particulars: primary human B cells with PBMC. Put shortly:
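Viability by Alamar Blue reduction (6 h, ex/em 546/580 nm) after 90 h culture of SEB/TSST-1-activated PBMC (20 ng/mL each) given compound 1 h before activation. DMSO served as baseline for curve fitting.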

Read-out in test [11]: Secreted IgG (sIgG), gene 3500
Put plainly: BSK_BT_sIgG: BioMAP Diversity Plus: BT Assay for Secreted IgG (sIgG) Biomarker Activity (AID 2284226). As to conditions: primary human B cells with PBMC. Put shortly:
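ELISA quantitation of secreted IgG from human B cells co-cultured with PBMC, sampled 24 h post-dosing. Values fitted relative to DMSO vehicle as baseline, positive fitting direction.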

The nature of test [12]: BSK_BT_Bcell_Proliferation: Viability Assessment in the BioMAP Diversity Plus: BT Assay for B cell Proliferation (AID 2284227). Particulars: primary human B cells with PBMC. The procedure, abridged: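 SRB-based protein staining (0.1% SRB after 10% TCA fixation, 560 nm) quantifies proliferation in human B cells co-cultured with PBMC, 72 h post-dosing, with signal gain scored relative to DMSO negative control.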

Read-out in test [13]: Interleukin 17A (IL17A), IL17A (gene 3605)
Put plainly: BSK_BT_xIL17A: BioMAP Diversity Plus: BT Assay for Interleukin 17A (IL17A) Biomarker Activity (AID 2284229). As to conditions: primary human B cells with PBMC. Put shortly:
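B cells co-cultured with PBMC were exposed to test chemicals, and secreted IL-17A was quantified 24 h after dosing by Luminex xMAP bead immunoassay. Activity was fitted in the gain direction against DMSO as baseline.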

Read-out in test [14]: Collagen III, COL3A1 (gene 1281)
The test is described as follows: BSK_MyoF_CollagenIII: BioMAP Diversity Plus: MyoF Assay for Collagen III Biomarker Activity (AID 2284239). As to conditions: primary human lung fibroblasts. The procedure, abridged: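 Human lung fibroblasts were dosed with chemicals and, 24 hours later, collagen III was measured by ELISA. Activity was fitted in the positive direction against the DMSO negative-control baseline.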

Read-out in test [15]: Interleukin 2 (IL2), IL2 (gene 3558)
The test is described as follows: BSK_BT_xIL2: BioMAP Diversity Plus: BT Assay for Interleukin 2 (IL2) Biomarker Activity (AID 2284245). Particulars: primary human B cells with PBMC. Put shortly: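 Secreted IL-2 was read by Luminex xMAP from B cells co-cultured with PBMC (human primary) 24 h post-dosing; activity was analysed as gain of signal relative to DMSO vehicle.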

Read-out in test [16]: Collagen IV, COL4A1 (gene 1282)
Put plainly: BSK_MyoF_CollagenIV: BioMAP Diversity Plus: MyoF Assay for Collagen IV Biomarker Activity (AID 2284247). Particulars: primary human lung fibroblasts. Put shortly:
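Collagen IV quantified by ELISA in human lung fibroblast cultures 24 h after chemical treatment, with DMSO as baseline. Parallel SRB staining (0.1% SRB after TCA fixation, 560 nm) flags overt cytotoxicity.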

Read-out in test [17]: Plasminogen activator inhibitor-1 (PAI1), SERPINE1 (gene 5054)
The test is described as follows: BSK_MyoF_PAI1: BioMAP Diversity Plus: MyoF Assay for Plasminogen activator inhibitor-1 (PAI1) Biomarker Activity (AID 2284256).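 As to outcome: PAI-1 protein level measured by ELISA in fibroblast cultures; PAI-1 read 24 h after compound addition.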 As to conditions: primary human lung fibroblasts. Put shortly:
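ELISA read-out of PAI-1 from primary human lung fibroblast cultures 24 h after dosing; gain-of-signal fit versus DMSO control.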

Read-out in test [18]: Matrix Metallopeptidase 1 (MMP1), MMP1 (gene 4312)
Put plainly: BSK_MyoF_MMP1: BioMAP Diversity Plus: MyoF Assay for Matrix Metallopeptidase 1 (MMP1) Biomarker Activity (AID 2284268). Particulars: primary human lung fibroblasts. The procedure, abridged: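 ELISA readout of MMP1 in primary human lung fibroblast cultures, 24 h post-dosing. Gain of signal versus DMSO vehicle control defines activity. Parallel SRB staining (0.1% after 10% TCA fixation, 560 nm) flags overt cytotoxicity.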

The target in test [19] is Estrogen receptor (Homo sapiens) (UniProt P03372). Put plainly: ATG_ERa_TRANS: Attagene TRANS-FACTORIAL HepG2 Assay for human Estrogen Receptor alpha (ERa) (AID 2282970; active = hit-call score of the fitted dose curve at least 0.9, where 1 is the maximum). As to conditions: HepG2 Attagene TRANS ERa GAL4 reporter, mRNA. The procedure, abridged:
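One of 30 multiplexed endpoints from a HepG2 TRANS system, this one reports ERa-Gal4-driven reporter mRNA. Transcripts were quantified 24 hours post-dosing by fluorescent RT-PCR and capillary electrophoresis, with activity scored as induction over DMSO.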

Results filed as inconclusive are left out. Calls of active or inactive are those of the source. The calls were made as follows, unless noted: active = hit-call score of the fitted dose curve at least 0.9, where 1 is the maximum; inactive = score below 0.9.

Chain of Estrogen receptor (Homo sapiens) (P03372 whole entry, looked up, the tested form may be a part): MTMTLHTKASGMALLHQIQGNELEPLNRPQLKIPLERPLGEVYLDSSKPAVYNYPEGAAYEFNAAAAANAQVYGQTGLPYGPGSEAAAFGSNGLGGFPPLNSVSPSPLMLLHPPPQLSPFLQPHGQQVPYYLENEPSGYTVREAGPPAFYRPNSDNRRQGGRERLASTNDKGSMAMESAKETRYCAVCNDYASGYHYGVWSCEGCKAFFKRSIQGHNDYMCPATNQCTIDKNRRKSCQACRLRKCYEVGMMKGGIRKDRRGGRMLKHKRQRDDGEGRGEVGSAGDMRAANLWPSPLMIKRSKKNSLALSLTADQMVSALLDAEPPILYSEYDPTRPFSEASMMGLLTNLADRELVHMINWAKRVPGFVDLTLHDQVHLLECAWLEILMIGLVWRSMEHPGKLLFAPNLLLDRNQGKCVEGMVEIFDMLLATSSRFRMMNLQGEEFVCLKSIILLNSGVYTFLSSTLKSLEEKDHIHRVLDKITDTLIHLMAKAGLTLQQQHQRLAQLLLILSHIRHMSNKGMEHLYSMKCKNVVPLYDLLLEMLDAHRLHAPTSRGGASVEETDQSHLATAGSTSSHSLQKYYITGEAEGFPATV

Regarding `O=[N+]([O-])c1ccc(Cl)cc1`, the outcome in test [1], in test [2], in [3], in test [4], in test [5] and in test [6] was inactive. The outcome in [7] is “inactive”; in the test with CD40, CD40 (gene 958) it was “inactive”; in [8] it was “inactive”; in test [9] it was “inactive”.
Consider `CCc1cc(C)cc(CC)c1-c1c(OC(=O)C(C)(C)C)n2n(c1=O)CCOCC2`, for which the AC50 in test [1] was 24.7 µM (active); in [7], 3.97 µM (active). Besides, the outcome is “inactive” in [2]; “inactive” in test [3]; “inactive” in [4]; “inactive” in test [5]; “inactive” in test [6]; “inactive” with CD40, CD40 (gene 958). Also, the outcome in test [8], in test [9], in [10], in test [11], in test [12] and in [13] was inactive. The result in test [14], in test [15], in test [16], in test [17] and in [18] was inactive.
Turning to `c1ccc(P(c2ccccc2)c2ccccc2)cc1`, the AC50 in test [19] is 15.2 µM (active).
Turning to `Oc1cc(Cl)ccc1Cl`, the outcome in test [1], in test [2], in [3], in test [4], in test [5] and in test [6] was inactive. In addition, the outcome in test [7] was “inactive”; with CD40, CD40 (gene 958), “inactive”; in [8], “inactive”; in [9], “inactive”; in [10], “inactive”; in [11], “inactive”. Further, the result in test [12], in [13], in [14], in test [15], in test [16] and in test [18] was inactive. Further, the half-maximal activity concentration (AC50) in [17] was 0.245 µM (active).
Take `COc1ccc(CO)cc1`: the outcome in test [1], in [3], in test [4], in test [5], in test [6] and in test [7] was inactive. Further, the outcome with CD40, CD40 (gene 958) was “inactive”; in test [8], “inactive”; in test [9], “inactive”.
Consider `O=C(CCl)c1ccccc1`, for which the AC50 in test [1] is 3.04 µM (active); in [3] it was 11.2 µM (active); in [4], 10.5 µM (active); in [5], 10.4 µM (active); in test [6], 5.81 µM (active); in [7] it was 3.68 µM (active). Also, the AC50 with CD40, CD40 (gene 958) was 5.77 µM (active); in test [8] it was 5.88 µM (active); in [9], 14 µM (active). Also, the result in test [2] was inactive.

The values are drawn from PubChem BioAssay (EPA / NIEHS).
